Measurements published in PubChem BioAssay (NCI).
This is part of a sample that, as a whole, favours compounds with a hit. Of some 79,000 tested, about 15% had one in any assay. Calls of active or inactive are those of the source. Rule as the data show it: active = growth inhibition above about 70%; inactive = the rest.

What was measured:
[1] = NCI Yeast Anticancer Drug Screen. Data for the rad52 strain (AID 147);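 also: 0% = growth of vehicle-treated control cultures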; conditions: S. cerevisiae rad52 mutant growth inhibition, active compounds read high
Procedure, shortened: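 Yeast strain carrying a DNA damage repair alteration was exposed to test compounds. Growth inhibition was measured relative to vehicle-treated controls.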

[2] = NCI Yeast Anticancer Drug Screen. Data for the wt1 strain (AID 149);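 also: 0% = growth of vehicle-treated wt1 cultures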; conditions: S. cerevisiae wt1 strain (SPY 50644) growth inhibition, active compounds read high
Procedure, shortened: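 Readout: yeast growth inhibition, normalised to vehicle controls, in the wt1 strain exposed to test compounds.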

[3] = NCI Yeast Anticancer Drug Screen. Data for the rad50EPP+ strain (AID 151);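 also: 0% = growth of vehicle-treated control cultures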; conditions: S. cerevisiae rad50 mutant strain, active compounds read high
Procedure, shortened: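 Yeast strain carrying rad50 alteration (rad50EPP+) exposed to compounds; growth inhibition measured relative to vehicle-treated controls.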

[4] = NCI Yeast Anticancer Drug Screen. Data for the mgt1 strain (AID 153); conditions: S. cerevisiae mgt1 mutant growth inhibition, active compounds read high
Procedure, shortened: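 Yeast mgt1 strain (DNA repair/cell-cycle alteration panel) exposed to compounds; growth inhibition measured relative to vehicle-treated controls.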

[5] = NCI Yeast Anticancer Drug Screen. Data for the rad50 strain (AID 155);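 also: 0% = growth of vehicle-only cultures of the same strain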; conditions: S. cerevisiae rad50 strain growth inhibition, active compounds read high
Procedure, shortened: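 Compounds were tested on a yeast strain with an engineered DNA damage repair alteration; the reported value is growth inhibition normalised to vehicle treatment.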

[6] = NCI Yeast Anticancer Drug Screen. Data for the mec2-1 strain (AID 157); conditions: S. cerevisiae mec2-1 strain, active compounds read high
Procedure, shortened: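 mec2-1 yeast strain, carrying an alteration in DNA damage repair or cell cycle control, was exposed to compounds; growth inhibition was measured relative to vehicle-treated controls.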

[7] = NCI Yeast Anticancer Drug Screen. Data for the rad14 strain (AID 159);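 also: 0% = growth of vehicle-treated control cultures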; conditions: S. cerevisiae rad14 strain growth inhibition, active compounds read high
Procedure, shortened: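 Compound-treated yeast with a defined DNA-repair lesion; growth inhibition normalised to vehicle-treated cultures.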

[8] = NCI Yeast Anticancer Drug Screen. Data for the sgs1 mgt1 strain (AID 161);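 also: 0% = growth of cultures given vehicle only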; conditions: S. cerevisiae sgs1 mgt1 strain, active compounds read high
Procedure, shortened: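 Compounds are added to genetically altered yeast, and growth is compared with cultures given vehicle alone to give percent inhibition.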

[9] = NCI Yeast Anticancer Drug Screen. Data for the CLN2oe strain (AID 163);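 also: 0% = growth of vehicle-only control cultures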; conditions: S. cerevisiae CLN2oe strain, active compounds read high
Procedure, shortened: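 Yeast cells carrying a defined cell-cycle control alteration were exposed to test compounds. Growth inhibition was scored against vehicle-treated control cultures.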

[10] = NCI Yeast Anticancer Drug Screen. Data for the cln2 rad14 strain (AID 165);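 also: 0% = growth equal to vehicle treated cultures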; conditions: S. cerevisiae cln2 rad14 strain, active compounds read high
Procedure, shortened: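 Yeast carrying cln2 and rad14 alterations (cell cycle control and DNA damage repair) were exposed to compounds. Growth inhibition was measured against vehicle-treated controls.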

[11] = NCI Yeast Anticancer Drug Screen. Data for the bub3 strain (AID 167); conditions: S. cerevisiae bub3 mutant strain, active compounds read high
Procedure, shortened: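 Growth of a checkpoint-deficient yeast mutant is measured after compound exposure. Values represent inhibition relative to vehicle.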

[12] = NCI Yeast Anticancer Drug Screen. Data for the wt2 strain (AID 169);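 also: 0% = growth of vehicle-treated yeast cultures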; conditions: S. cerevisiae wt2 strain growth inhibition, active compounds read high
Procedure, shortened: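 Yeast cells were exposed to test compounds, and growth inhibition was measured relative to vehicle-treated controls.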

[13] = NCI Yeast Anticancer Drug Screen. Data for the mlh1 strain (AID 171);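 also: 0% = growth of vehicle-treated control cultures of the same strain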; conditions: S. cerevisiae mlh1 strain growth inhibition, active compounds read high
Procedure, shortened: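 Yeast carrying a defined genetic alteration in DNA damage repair or cell cycle control were exposed to test compounds. Growth inhibition was measured relative to vehicle-treated controls.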

[14] = NCI Yeast Anticancer Drug Screen. Data for the sgs1 strain (AID 173);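 also: 0% = growth of vehicle-only control cultures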; conditions: S. cerevisiae sgs1 mutant, active compounds read high
Procedure, shortened: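 Yeast mutant strains carrying defined defects in DNA damage repair or cell cycle control were exposed to test compounds. Growth inhibition was scored against vehicle-treated controls.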

[15] = NCI Yeast Anticancer Drug Screen. Data for the mlh1 rad18 strain (AID 175); conditions: S. cerevisiae mlh1 rad18 strain growth inhibition, active compounds read high
Procedure, shortened: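 Growth inhibition of the yeast strain was measured after compound exposure and expressed relative to vehicle-treated controls. The strain carries defined defects in DNA damage repair.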

[16] = NCI Yeast Anticancer Drug Screen. Data for the rad18 strain (AID 177); conditions: S. cerevisiae rad18 mutant growth inhibition, active compounds read high
Procedure, shortened: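 Yeast carrying a defined DNA damage repair alteration were exposed to compounds. Growth inhibition was expressed relative to vehicle-treated controls.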

[17] = at 5.0 µM (retest, dose inferred, filed as 0.5)
[18] = at 50.0 µM (retest, dose inferred, filed as 5.0)

Measured: growth inhibition

COC(=O)C1=C(C)NC(C)=C(C(=O)OCCCN2CCC(c3ccccc3)(c3ccccc3)CC2)C1c1cccc([N+](=O)[O-])c1 (stereo unspecified)
active: [1]; at 11.0 µM 97% | [1]; at 33.0 µM 97% | [1]; at 100.0 µM 88% | [2]; at 33.0 µM 98% | [2]; at 100.0 µM 94% | [3]; at 3.7 µM 86% | [3]; at 11.0 µM 88% | [3]; at 33.0 µM 92% | [3]; at 100.0 µM 82% | [4]; at 11.0 µM 98% | [4]; at 33.0 µM 98% | [4]; at 100.0 µM 93% | [5]; at 11.0 µM 97% | [5]; at 33.0 µM 95% | [5]; [18] 99% | [5]; at 50.0 µM 94.5% | [5]; at 100.0 µM 84% | [6]; at 11.0 µM 98% | [6]; at 33.0 µM 98% | [6]; [18] 98% | [6]; at 50.0 µM 95.9% | [6]; at 100.0 µM 92% | [7]; at 3.7 µM 76% | [7]; at 11.0 µM 99% | [7]; at 33.0 µM 98% | [7]; at 100.0 µM 89% | [8]; [18] 98% | [8]; at 50.0 µM 94% | [9]; at 11.0 µM 96% | [9]; at 33.0 µM 98% | [9]; at 100.0 µM 84% | [10]; [18] 98% | [10]; at 50.0 µM 94.2% | [11]; at 11.0 µM 83% | [11]; at 33.0 µM 98% | [11]; [18] 97% | [11]; at 50.0 µM 97% | [11]; at 100.0 µM 90% | [12]; at 11.0 µM 98% | [12]; at 33.0 µM 97% | [12]; at 100.0 µM 91% | [13]; at 11.0 µM 98% | [13]; at 33.0 µM 98% | [13]; at 100.0 µM 92% | [14]; at 11.0 µM 97% | [14]; at 33.0 µM 98% | [14]; at 100.0 µM 91% | [15]; [17] 74% | [15]; [18] 98% | [15]; at 50.0 µM 92.7%
inactive: [1]; at 1.2 µM -8% | [1]; at 3.7 µM 2% | [2]; at 1.2 µM -3% | [2]; at 3.7 µM -5% | [2]; at 11.0 µM 69% | [3]; at 1.2 µM 66% | [4]; at 1.2 µM -5% | [4]; at 3.7 µM 22% | [5]; at 1.2 µM 1% | [5]; at 3.7 µM 48% | [5]; [17] 37% | [6]; at 1.2 µM -1% | [6]; at 3.7 µM 16% | [6]; [17] 9% | [7]; at 1.2 µM 20% | [8]; [17] 50% | [9]; at 1.2 µM -3% | [9]; at 3.7 µM 21% | [10]; [17] 14% | [11]; at 1.2 µM 11% | [11]; at 3.7 µM 16% | [11]; [17] 42% | [12]; at 1.2 µM -4% | [12]; at 3.7 µM 25% | [13]; at 1.2 µM 1% | [13]; at 3.7 µM 51% | [14]; at 1.2 µM -3% | [14]; at 3.7 µM 23%

CCOc1ccc2c(c1)c(CC(=O)O)cn2C
active: [1]; at 100.0 µM 85% | [3]; at 11.0 µM 71% | [3]; at 33.0 µM 94% | [3]; at 100.0 µM 97% | [5]; at 33.0 µM 92% | [5]; [18] 94% | [5]; at 100.0 µM 98% | [7]; at 100.0 µM 75% | [11]; [18] 81% | [11]; at 50.0 µM 79.8% | [11]; at 100.0 µM 87% | [13]; at 100.0 µM 75% | [14]; at 100.0 µM 89% | [15]; [18] 92% | [15]; at 50.0 µM 88.2% | [16]; at 100.0 µM 87%
inactive: [1]; at 1.2 µM 0% | [1]; at 3.7 µM 7% | [1]; at 11.0 µM 20% | [1]; at 33.0 µM 60% | [2]; at 1.2 µM -4% | [2]; at 3.7 µM -3% | [2]; at 11.0 µM 3% | [2]; at 33.0 µM 28% | [2]; at 100.0 µM 54% | [3]; at 1.2 µM 6% | [3]; at 3.7 µM 27% | [4]; at 1.2 µM -3% | [4]; at 3.7 µM -6% | [4]; at 11.0 µM 1% | [4]; at 33.0 µM 18% | [4]; at 100.0 µM 51% | [5]; at 1.2 µM -6% | [5]; at 3.7 µM 7% | [5]; [17] -74% | [5]; at 11.0 µM 48% | [5]; at 50.0 µM 32.8% | [6]; at 1.2 µM 1% | [6]; at 3.7 µM -2% | [6]; [17] -40% | [6]; at 11.0 µM -7% | [6]; at 33.0 µM 27% | [6]; [18] 3% | [6]; at 50.0 µM 38.6% | [6]; at 100.0 µM 48% | [7]; at 1.2 µM 4% | [7]; at 3.7 µM 7% | [7]; at 11.0 µM 20% | [7]; at 33.0 µM 57% | [8]; [17] -38% | [8]; [18] 63% | [8]; at 50.0 µM 23.4% | [9]; at 1.2 µM -3% | [9]; at 3.7 µM -1% | [9]; at 11.0 µM 6% | [9]; at 33.0 µM 24% | [9]; at 100.0 µM 40% | [10]; [17] -47% | [10]; [18] -21% | [10]; at 50.0 µM 18.8% | [11]; at 1.2 µM -10% | [11]; at 3.7 µM 0% | [11]; [17] -49% | [11]; at 11.0 µM 12% | [11]; at 33.0 µM 50% | [12]; at 1.2 µM -3% | [12]; at 3.7 µM -3% | [12]; at 11.0 µM -3% | [12]; at 33.0 µM 16% | [12]; at 100.0 µM 61% | [13]; at 1.2 µM 5% | [13]; at 3.7 µM -4% | [13]; at 11.0 µM 13% | [13]; at 33.0 µM 42% | [14]; at 1.2 µM -1% | [14]; at 3.7 µM -3% | [14]; at 11.0 µM 21% | [14]; at 33.0 µM 63% | [15]; [17] -81% | [16]; at 1.2 µM 3% | [16]; at 3.7 µM 5% | [16]; at 11.0 µM 26% | [16]; at 33.0 µM 57%
